Assay results reported in PubChem BioAssay (NCATS).
Inconclusive results are not listed. The source made the active and inactive calls. Calls come from the whole dose curve; as a rule, active = well fitted inhibition curve with a large enough effect; inconclusive = small, poorly fitted or top-dose-only effect; inactive = flat fitted curve, though single readings scatter.

Assay: qHTS for Inhibitors of Plasmodium falciparum (DD2) proliferation (AID 504314);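 for activity, negative = inhibition: parasite DNA measured by SYBR Green fluorescence after red cell lysis; plate controls were DMSO vehicle for no effect and artemisinin wells for full effect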
Conditions: P. falciparum Dd2 in erythrocytes, SYBR Green growth, 72 h; series mostly up to 6.11 µM; activity, negative = inhibition: at the top concentration
In short: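 Infected RBCs, 0.3% parasitemia, 2.5% Hct; compound 72 h, 37C/5% CO2; lyse + SYBR Green I, RT overnight, dark; read ex485/em535; normalize to DMSO and artemisinin 0.29 uM.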
Potency is the fitted concentration of half-maximal effect.

activity, negative = inhibition, inactive:
COc1ccc(C=CNC(=O)Cc2ccc(OC)c(OC)c2)cc1 -3.07%, C=CC1=C2C=C(C3CC3)N(CC(C)C)C=C2C(=O)C(C)(OC(=O)c2ccco2)C1=O (stereo not given) -0.305% [at 1.12 µM], COC(=O)[C@H](Cc1ccccc1)NC(=O)O[C@H]1C(=O)c2ccc(OC)cc2O[C@@H]1c1ccc2c(c1)OCO2 -5.23%, N#CCCCS(=O)(=O)c1nnnn1-c1ccccc1 -5.25%, COc1cc2c(c(OC)c1OC)C1(c3ccccc3)CCCCCC1[C@@H]2NC(=O)C(F)(F)F (stereo not given in full) -8.28%, CCO[C@@H]1C[C@@]1(C=C[C@@H](C)[C@H](OC)c1ccccc1Br)C(=O)OC -2%, COC(=O)CC=C[C@@H](C)[C@@H](COc1ccccc1Br)OC 1.18%, C=CC[C@@H]1C=CC(ON=CC[C@@H]2C=C[C@@H](OC(C)=O)[C@@H](COC(C)=O)O2)[C@H](CO)O1 (stereo not given in full) 1.83%, C[C@@H]1CC[C@H]2C(=O)N(Cc3cccc([N+](=O)[O-])c3)C[C@@H](O)CN2[C@@H]1c1cccc(Br)c1 -2%, CC[C@H]1OC(c2ccccc2)[C@H](C)[C@H]2O[C@@H]2[C@@H]1C(=O)OC (stereo not given in full) -8.25%, C[C@H]1COC(=O)[C@H](Cc2ccccc2)NC(=O)[C@@H](C)COC(=O)[C@H](Cc2ccccc2)NC1=O -1.02%, COC(=O)C[C@H]1c2ccccc2[C@@H]2C(=C[C@@H](C)[C@H]3C(=O)N(c4ccccc4)C(=O)[C@H]32)N1C(=O)OC -1.69%, COc1ccc([C@]23Cc4cc(C#N)ccc4[C@H](O2)C2=C(CC4(CCCCC4)OC2=O)O3)cc1 -5.44%, COC(=O)C1=C(C)C(=O)[C@]2(O)c3ccccc3N(C)[C@]12C -5.13%, C[C@H]1Cc2c(-c3ccccc3)nc3c(c2CO1)CN(S(=O)(=O)c1ccc2c(c1)OCCN2C)CC3 0.591% [at 1.12 µM], CC#CCN1C(=O)NC(c2ccccc2)C(C#N)=C1C (stereo not given) 0.583%, CCCCCCN1C(=O)CC[C@@]23C1=NC(C(=O)OC)=C(C(=O)OC)[C@@H]2N(Cc1ccccc1)c1ccccc13 -8.01%, COC1=C[C@H](C(=O)NCc2ccc(Br)cc2)C(C)C(c2ccccc2)CC1=O (stereo not given in full) 7.49%, CC(=O)OC[C@H]1O[C@H](C#Cc2ccccc2)C=C[C@@H]1OC(C)=O -8.95%, COC(=O)N1[C@H]2CC[C@@]3(C)C=C(C)O[C@]1(C)C3c1ccccc12 -7.92%, CCCC[C@@H]1CN2[C@@H](CC[C@H](C)[C@@H]2c2ccc(Br)cc2)C(=O)O1 0.164%, CCCCS(=O)(=O)N1C2=NC3=C(C(=O)N(CCOC)C3=O)C3N(C)c4ccccc4[C@]23C[C@H]1CO (stereo not given in full) -8.2%, CC(=O)C1=C(C)N(Cc2ccccc2)C(=O)NC1c1cccs1 (stereo not given) -6.67%, O=C1C=C(c2ccccc2)CCC1 2.17%, O=C(NN=C1C[C@@H](O)[C@H](O)[C@H]2[C@@H]3C(=O)N(Cc4ccc5c(c4)OCO5)C(=O)[C@@H]3CC[C@H]12)OCc1ccccc1 -7.73%, O=C1[C@H]2[C@@H]3[C@@H](O)[C@H](O)CC(=NOCc4ccccc4)[C@H]3CC[C@H]2C(=O)N1C1CCCCC1 -3.35%, COc1cc2c(cc1OC)CSC1C(=O)N(C)C(SC2)C(=O)N1C -1.43%, O=C1[C@H]2[C@@H]3[C@@H](O)[C@H](O)CC(=NOCc4ccccc4)[C@H]3CC[C@H]2C(=O)N1Cc1ccc2c(c1)OCO2 -9.81%, COC(=O)N[C@@H](c1ccco1)[C@]1(C(C)=O)CCCC1=O 0.947%, COC(=O)[C@H](COC(C)(C)C)NC(=O)O[C@@H]1C(=O)c2cc(OC)ccc2O[C@H]1c1cccc(OC)c1 -3.09%, C=C(C)C(=O)C=Cc1ccc(Br)cc1 0.07%, CCCCn1c(C)cc2c(c1=O)[C@H]1O[C@](c3ccsc3)(Cc3cc(OC)c(OC)cc31)O2 -6.2%, O=C1OCCC=C1C(O)CCc1ccccc1 (stereo not given) 4.49%, COC1=CC2C(=O)C(C1=O)[C@H](c1ccccc1)[C@H]2C (stereo not given in full) 0.75%

Potency, inactive:
CCN1C(=O)N[C@@H](c2ccccc2)[C@@H](C(=O)OC)[C@H]1C, CCN1C(=NCc2cc(OC)c(OC)c(OC)c2)N[C@@H](c2ccccc2)[C@H](C(=O)OC)[C@H]1C, COC(=O)CCC(=O)OC1(C)C(=O)C=C2C=C(C3CC3)N(Cc3ccc(OC)cc3)C=C2C1=O (stereo not given), CCCCc1nc2c(c3c1C[C@H](C)OC3)CN(C(=O)c1cccnc1)CC2

Potency, active:
COc1cc2c(cc1OC)[C@@H]1O[C@](CCCCN3C(=O)c4ccccc4C3=O)(C2)Oc2c1c(=O)oc1ccccc21 1.5 µM, CCN1C(=NCCc2ccccn2)NC(c2cccc(C(F)(F)F)c2)C(C(=O)OC)=C1C (stereo not given) 0.533 µM
